# Epigenetic derep – Quantitative High-Throughput Screen for Regulators of Epigenetic Control | murine LDR cells, GFP reporter derepression, 30 h | Potency, µM (highest dose often 53.9 µM), for the others: at the highest dose GFP activation, usual class: activators | actives 0.2% (n = 280,000) | AID 1865, 2009; also: potency is read from the fitted curve at half-maximal effect; % of control where 0% means no effect; nearly all actives have a fitted effect of over 60% in size
#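 Murine LDR cells carrying a silenced, genomically integrated CMV-driven GFP reporter were exposed to compound for 30 hours at 37 C. After PBS washes, GFP-positive cells (20–120 um objects) were counted by laser-scanning microplate cytometry.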
# LDHA block – qHTS assay for inhibitors of human lactate dehydrogenase; L-lactate dehydrogenase A chain (Homo sapiens), P00338; purified LDHA, NADH/diaphorase-resazurin fluorescence; active compounds read low; activity change, % (values are at about 110 or 230 µM); actives 0.15% (n = 480,000); AID 1347041, 2019; in the data active = activity change below about -30%; inconclusive = mostly about -25% to -30%;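 also: plate controls were DMSO wells for no effect and wells without enzyme for full effect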
#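 Remaining NADH was detected by diaphorase (0.133 mg/mL) converting 37 µM resazurin to fluorescent resorufin, read at 0 and 20 minutes. The preceding 5-minute room-temperature reaction used 2 nM LDHA, 0.2 mM sodium pyruvate and 0.06 mM NADH at pH 7.4.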
# Vif-APOBEC3F blk – qHTS for Inhibitors of Vif-A3F Interactions: qHTS | actives 0.2% (n = 390,000) | HeLa A3F-eYFP + Vif (tagged APOBEC3F with the HIV-1 protein that degrades it), YFP fluorescence increase | Potency, µM (highest dose often 46.1 µM), inactives show top-dose activity, negative = active; also: potency is read from the fitted curve at half-maximal effect; % of control where 0% means no effect; nearly all actives have a fitted effect of over 65% in size
#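 HeLa cells stably expressing Vif plus C-terminally eYFP-tagged A3F were seeded, incubated overnight at 37 deg C, dosed with compound, incubated overnight again at 37 deg C. Yellow fluorescence (Ex 488/Em 500-530) reported blocked Vif-mediated A3F-eYFP degradation.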
# Vif-A3G inh – qHTS for Inhibitors of Vif-A3G Interactions: qHTS; HeLa A3G-eYFP + Vif (tagged APOBEC3G with the HIV-1 protein that degrades it), YFP fluorescence, overnight; Potency, µM (titrated, usually from 46.1 µM), without a hit: top-dose activity, negative = active, hits mostly inhibitors; DNA dC->dU-editing enzyme APOBEC-3G (Homo sapiens), Q9HC16; actives 0.076% (n = 410,000); also: potency is read from the fitted curve at half-maximal effect; % is scaled to controls: 0 for no effect and ±100 for the full control effect; nearly all actives have a fitted effect of over 60% in size
# Target sequence (Q9HC16 whole entry, looked up): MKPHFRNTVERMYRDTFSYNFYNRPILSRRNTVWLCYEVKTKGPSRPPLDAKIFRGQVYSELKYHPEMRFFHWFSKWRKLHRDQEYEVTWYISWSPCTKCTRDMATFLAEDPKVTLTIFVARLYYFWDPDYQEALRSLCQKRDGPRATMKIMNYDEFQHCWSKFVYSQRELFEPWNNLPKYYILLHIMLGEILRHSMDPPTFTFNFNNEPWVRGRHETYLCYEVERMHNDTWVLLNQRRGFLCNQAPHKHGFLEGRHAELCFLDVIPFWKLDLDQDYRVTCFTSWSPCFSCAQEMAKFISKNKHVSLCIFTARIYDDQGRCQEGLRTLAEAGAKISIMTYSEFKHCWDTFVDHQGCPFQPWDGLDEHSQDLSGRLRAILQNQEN
#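 HeLa cells stably expressing Vif and C-terminally eYFP-tagged A3G, seeded overnight at 37 deg C, then exposed to compound by pintool overnight at 37 deg C. Rise in yellow fluorescence (Ex 488/Em 500-530, Acumen) marks blocked Vif-driven A3G degradation.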
# Apoferritin bind – qHTS Assay for Identification of Novel General Anesthetics | apoferritin/1-aminoanthracene competitive binding, fluorescence | Potency, µM (highest dose often 77.5 µM), for the others: top-dose activity change, negative = displacement, actives largely listed as inhibitors | actives 0.074% (n = 350,000); also: potency is read from the fitted curve at half-maximal effect; % is scaled to controls: 0 for no effect and ±100 for the full control effect; nearly all actives have a fitted effect of over 20% in size
#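 Probe: 1-aminoanthracene (50% saturated, PBS). Protein: horse-spleen apoferritin, 10 uM. Incubation: 10 min, room temperature. Detection: 380 nm excitation, 535 nm emission. Analysis: normalized response, four-parameter Hill.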
# * = called active by the depositor; ? = inconclusive; · = no result shown; ! = not active in a repeat. In the library only some 0.49% were active in any assay of this set; here they are far more common. Unless noted, calls follow the shape of the dose curve; as a rule, active = well fitted curve in the direction sought with a large enough effect; inconclusive = small, poorly fitted or top-dose-only effect, or another doubt; inactive = no such curve, though single readings can be large; an effect the other way counts as inactive or inconclusive.
SMILES,Epigenetic derep,LDHA block,Vif-APOBEC3F blk,Vif-A3G inh,Apoferritin bind
Nc1nnc(CC(=O)N/N=C/c2cc([N+](=O)[O-])cc(Br)c2O)s1,1%,-86*,-6%,-1%,-22%
C[N+](C)(C)CCOC(=O)C1(c2ccccc2)CCCC1,0%,-12,3%,1%,-9%
COc1ccc(NC(=O)N2CCCC2C(=O)NCCc2ccccc2)cc1 (configuration not stated),·,2,-11%,0%,-3%
CC(C)(C)c1ccc(OCC(=O)Nc2ccc3c4c(cccc24)C(=O)NC3=O)cc1,4%,0,13µM*,4%,0%
Cc1ccc2nc(/C(C#N)=C/c3ccc(-c4ccccc4C(=O)O)o3)[nH]c2c1,·,-5,11µM*,?,6%
COc1ccc(-c2cc(=O)c3cc(OC(=O)C(C)(C)C)ccc3o2)cc1,·,-32*,·,·,·
CC(=O)COc1ccc2cc(-c3ccccc3)c(=O)oc2c1,·,-10,-1%,-7%,-4%
CC(=O)NC(N1CCCCC1)C(F)(F)C(F)(F)C(F)(F)C(F)F (configuration not stated),2%,4,-3%,2%,?
O=C(COC(=O)C(O)c1ccccc1)NC12CC3CC(CC(C3)C1)C2 (configuration not stated),-6%,0,0%,0%,11µM*
Cc1ccc(-c2nc(=Nc3ccccc3)sn2-c2ccccc2)cc1,·,3,·,-4%,·
C=CCn1c(COc2ccccc2)nc2ccccc21,·,-1,-26%,-4%,71µM*
COc1ccc2cc(C(=O)OC(C)C(N)=O)c(C)nc2c1 (configuration not stated),·,-32*,·,·,·
CCc1n[nH]c(=S)n1/N=C/c1ccc(NC(C)=O)cc1,0%,1,5%,1%,-3%
CCOC(=O)N1CCc2c(sc3c2c(=O)n(-c2ccc(F)cc2)c(=O)n3CC(=O)c2ccc(Cl)cc2)C1,16µM*,-3,?,-17%,-22%
COC(=O)c1ccc(NC(=O)CC2C(=O)N(c3cccc(OC)c3)C(=O)N2C(C)C)cc1 (configuration not stated),0%,-2,-4%,-18%,-10%
COc1ccc(N/C=C/C(=O)c2ccccc2)cc1,·,-2,-18%,-5%,-14%
CCN1CCN(CC(=O)Nc2c(OC)cccc2OC)CC1,·,-31*,-10%,-3%,-10%
COC(=O)c1c(-c2ccccc2Cl)noc1/C=C/N(C)C,22µM*,0,?,?,-13%
CCCCCCCCCCS(=O)(=O)N/N=C/c1cccc([N+](=O)[O-])c1,·,12,·,·,·
CSCC[C@H](NC(=O)[C@H](CC(C)C)NC(=O)CNC(=O)[C@H](Cc1ccccc1)NC(=O)[C@H](Cc1ccccc1)NC(=O)[C@H](CCC(N)=O)NC(=O)[C@H](CCC(N)=O)NC(=O)[C@@H]1CCCN1C(=O)[C@H](CCCCN)NC(=O)[C@@H]1CCCN1C(=O)[C@H](CCCN=C(N)N)NC(=O)CCCCC1SCC2NC(=O)NC21)C(N)=O (some centres not stated),·,·,·,·,-4%
CC1(C)CC(=O)c2c(O)cc(O)cc2O1,-1%,6,-1%,1%,-13%
CN(C)c1ccc(/C=C/c2ccnc3c([N+](=O)[O-])cccc23)cc1,·,2,·,-11%,·
Oc1[nH]c2ccccc2c1N=NC(=S)N1CCOCC1,4µM*,-16,-9%,-18%,7%
CCCCCOc1ccc(CSC(=N)N)cc1[N+](=O)[O-],-1%,-3,-16%,-17%,8.9µM*
Cc1cc(C(C)(C)C)ccc1OCCN(C)C,0%,-31*,-4%,-1%,-7%
N#C/C(=C\c1ccc(-c2ccccc2C(=O)O)o1)c1nc2ccccc2[nH]1,0%,-4,22µM*!,-9%,15%
CC(=O)c1cccc(NC(=S)N2c3ccccc3CC2C)c1 (configuration not stated),-1%,-3,5%,8.9µM*,-20%
